From PubChem BioAssay (NCATS)
A number with no mark means an inactive call. Results filed as inconclusive are left out. Entries that show only a call come without a potency. The source made the active and inactive calls. Calls follow the shape of the dose curve; as a rule, active = well fitted curve in the direction sought with a large enough effect; inconclusive = small, poorly fitted or top-dose-only effect, or another doubt; inactive = no such curve, though single readings can be large; an effect the other way counts as inactive or inconclusive.

Assays:
[1] = target: Glutathione peroxidase 1 (Homo sapiens) (UniProt P07203); assay: Primary qHTS Assay for Inhibitors of Recombinant Selenoprotein Glutathione Peroxidase 1 (GPX1) (AID 1845191); also: nearly all actives have a fitted effect of over 65% in size
Glutathione peroxidase 1 (Homo sapiens), sequence (P07203 whole entry, looked up): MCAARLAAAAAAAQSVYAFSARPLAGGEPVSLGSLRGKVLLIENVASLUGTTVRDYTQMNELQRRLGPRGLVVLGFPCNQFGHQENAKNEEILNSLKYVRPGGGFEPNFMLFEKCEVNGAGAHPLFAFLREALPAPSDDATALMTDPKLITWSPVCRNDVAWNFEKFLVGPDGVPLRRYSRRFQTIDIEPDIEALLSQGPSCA
Summary of the method: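 10 nM GPX1 + cpd, 30 min RT; start w/ 1 mM GSH, 0.5 mM cumene hydroperoxide, 0.5 mM NADPH, 100 nM GR, 0.01% BSA; buffer 50 mM Tris-HCl pH 7.5, 2 mM EDTA, 150 mM NaCl; Fl 340/450, 0 & 15 min.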

[2] = target: Phospholipid hydroperoxide glutathione peroxidase GPX4 (Homo sapiens) (UniProt P36969); assay: Primary qHTS Assay for Inhibitors of Recombinant Selenoprotein Glutathione Peroxidase 4 (GPX4) (AID 1845192); also: nearly all actives have a fitted effect of over 65% in size
Phospholipid hydroperoxide glutathione peroxidase GPX4 (Homo sapiens), sequence (P36969 whole entry, looked up): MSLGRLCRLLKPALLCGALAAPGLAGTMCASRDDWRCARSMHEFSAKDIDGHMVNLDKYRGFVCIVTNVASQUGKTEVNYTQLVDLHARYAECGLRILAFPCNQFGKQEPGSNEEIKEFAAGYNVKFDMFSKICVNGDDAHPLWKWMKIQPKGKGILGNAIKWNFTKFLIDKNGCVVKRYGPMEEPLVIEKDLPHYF
Summary of the method: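 NADPH consumption, followed by fluorescence at 340/450 nm between 0 and 15 min, reports GPX4 activity via coupled glutathione reductase (100 nM). Enzyme 200 nM was pre-exposed to compound 30 min; 0.5 mM cumene hydroperoxide and 1 mM GSH served as substrates.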

[3] = target: Luciferin 4-monooxygenase (Photinus pyralis) (UniProt P08659); assay: Primary firefly luciferase (FLuc) qHTS assay for identification of artifact compounds. (AID 1845220); also: nearly all actives have a fitted effect of over 60% in size
Summary of the method: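 Compounds sat 15 min at room temperature with 10 uM luciferin and 10 uM ATP (pH 7.6 Tris acetate). Firefly luciferase (10 nM final) was then added, and luminescence was read 5 min later. Data normalized to no-enzyme and DMSO controls were Hill-fitted.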

[4] = Primary fluorescence-based thiol-reactive (MSTI) qHTS assay for identification of artifact compounds. (AID 1845221); also: nearly all actives have a fitted effect of over 65% in size; also: potency is read from the fitted curve at half-maximal effect;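 as to activity change, negative = thiol reactive: series mostly up to about 54 µM; thiol-reactive compounds lower the probe fluorescence signal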
Summary of the method: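 Thiol-reactive compounds detected by quenching of 4 uM MSTI fluorescence (525/598 nm) after 1 h room-temperature dark incubation in PBS pH 7.4, 2% DMSO. qHTS titration; percent inhibition Hill-fitted against Acetyl-MSTI/MSTI controls.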

[5] = test system: Nanoluciferase (engineered Oplophorus gracilirostris luciferase); assay: Primary Nanoluciferase (NLuc) qHTS assay for identification of artifact compounds. (AID 1845222); also: series mostly up to about 54 µM
Summary of the method: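 Luminescence from secreted NLuc (filtered, 1:55-diluted S16 cell medium) read 5 min after Nano-Glo substrate; compounds preincubated 15 min, RT. Hill fits of inhibition normalized to DMSO and no-enzyme.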

[6] = Primary redox qHTS assay for identification of artifact compounds. (AID 1845223)
Summary of the method: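 Amplex Red (25 uM) and HRP (250 mU/mL) in HBSS, with compounds for 15 min, then 250 uM DTT for 30 min, room temperature, dark. Fluorescence 525/598 nm read; normalized to DMSO and 10 uM DA3003; Hill fit.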

| SMILES | Potency [1] | Potency [2] | Potency [3] | Potency [4] | Potency [5] | Potency [6] | outcome [3] | activity change, negative = thiol reactive [4] | activity, negative = inhibition [5] | redox activity (% of DA3003) [6] |
| --- | --- | --- | --- | --- | --- | --- | --- | --- | --- | --- |
| COC(=O)C1=COC(O[C@@H]2O[C@H](CO)[C@@H](O)[C@H](O)[C@H]2O)/C(=C\COC(=O)/C=C/c2ccccc2)C1CC(=O)OCCc1ccc(O)cc1 (stereo partly drawn) | inactive | inactive | inactive | inactive | inactive | inactive |  |  |  |  |
| COc1cc(Cc2cnc(N)nc2N)c(C(C)C)cc1OC | inactive | inactive | inactive | inactive | inactive | inactive |  |  |  |  |
| O=C(O)CCc1ccc(NCc2cccc3c2CCCN3CCOc2ccccc2)cc1F | inactive | inactive | inactive | 1.5 µM (active) | inactive | inactive |  |  |  |  |
| C=C(C)[C@@H]1CC[C@]2(C(=O)O)CC[C@]3(C)[C@H](CCC4[C@@]5(C)CCC(=O)C(C)(C)C5C(O)C[C@]43C)C12 (stereo partly drawn) | inactive | inactive | inactive | inactive | inactive | inactive |  |  |  |  |
| C=C[C@@]1(C)CCC2=C([C@H]1OC(C)=O)[C@H](OC(C)=O)CC1[C@](C)(C(=O)OC)CC[C@H](OC(C)=O)[C@]21C (stereo partly drawn) | inactive | inactive | inactive | inactive | inactive | inactive |  |  |  |  |
| C=C1C[C@H](O)[C@@H](O)[C@@]2(C)C1[C@@H](O)[C@H]1OC(=O)C3[C@@H](C)[C@@H](O)[C@H](O)C2[C@]31C (stereo partly drawn) | inactive | inactive | inactive | inactive | inactive | inactive |  |  |  |  |
| O=C1NC(=O)/C(=C/c2cccc(C(F)(F)F)c2)S1 | inactive | inactive | inactive | 1.06 µM (active) | inactive | inactive |  |  |  |  |
| CC1(C)CC(NC(=O)C(=O)Nc2ccc(Cl)cc2)CC(C)(C)N1 | inactive | inactive | inactive | inactive | inactive | inactive |  |  |  |  |
| C=CC(C)(CC/C=C(\C)C(=O)OC[C@H]1O[C@@H](OC(C)(C=C)CC/C=C(\C)C(=O)O[C@H]2[C@H](O)[C@@H](O)[C@H](OC(C)(C=C)CC/C=C(\C)C(=O)O)O[C@@H]2CO)[C@H](O)[C@@H](O)[C@@H]1O)O[C@@H]1O[C@H](CO)[C@@H](O)[C@H](O)[C@H]1O (stereo partly drawn) | inactive | inactive |  |  |  |  | inactive [at 11.6 µM] | 79.7% [at 11.5 µM] | 3.18% [at 11.6 µM] | 0.215% [at 11.5 µM] |
| CC1CCC2(C(=O)OC3OC(CO)C(O)C(O)C3O)CCC3(C)C(=CCC4C5(C)CCC(O)C(C)(CO)C5CCC43C)C2C1(C)O (stereo not drawn) | inactive | inactive | inactive | inactive | inactive | inactive |  |  |  |  |
| CC1=C2CC(=O)C(C)CC/C=C(\C)CC2(O)OC1=O (stereo not drawn) | inactive | inactive | inactive | inactive | inactive | inactive |  |  |  |  |
| COc1c2c(c(C)c3c1C(=O)OC3)OC1(C)CC(O)C34OC(O)(CCC3(C)C1C2)OC4(C)C (stereo not drawn) | inactive | inactive | inactive | inactive | inactive | inactive |  |  |  |  |
| CC1(C)CC[C@]2(C(=O)O[C@@H]3O[C@H](CO)[C@@H](O)[C@H](O)[C@H]3O)CC[C@]3(C)C(=CCC4[C@@]5(C)C[C@H](O)[C@H](O[C@@H]6OC[C@@H](O)[C@H](O)[C@H]6O)[C@@](C)(CO)C5CC[C@]43C)C2C1 (stereo partly drawn) | inactive | inactive |  |  |  |  | inactive [at 11.6 µM] | 298% [at 11.5 µM] | 3.66% [at 11.6 µM] | 17.7% [at 11.5 µM] |
| O=C(OCC(O)CO[C@@H]1O[C@H](C(=O)O)[C@@H](O)[C@H](O)[C@H]1O)c1ccccc1 (stereo partly drawn) | inactive | inactive | inactive | 6.56 µM (active) | inactive | inactive |  |  |  |  |
| CC1=C(CO)CC(C(C)C2CCC3C4CC=C5CC(OC6OC(COC7OC(CO)C(O)C(O)C7O)C(O)C(O)C6O)CC(O)C5(C)C4CCC23C)OC1=O (stereo not drawn) | inactive | inactive | inactive | inactive | inactive | inactive |  |  |  |  |
| CN1C(=O)N(c2cc(Cl)cc(Cl)c2)C(=O)[C@@]1(C)Cc1ccc(Br)cc1 | inactive | inactive | inactive | inactive | inactive | inactive |  |  |  |  |
| CC1CC2OCC3(O)CCC(O)C(C14CC(c1ccoc1)OC4=O)C23CO (stereo not drawn) | inactive | inactive | inactive | 3.29 µM (active) | inactive | inactive |  |  |  |  |
| COC(=O)C1=COC(O[C@@H]2O[C@H](COC(=O)/C=C/c3ccc(O)cc3)[C@@H](O)[C@H](O)[C@H]2O)C2C(CO)=CCC12 (stereo partly drawn) | inactive | inactive | inactive | inactive | inactive | inactive |  |  |  |  |
| C=C1CCC2C(C)(C)CCC[C@]2(C)[C@H]1CC/C(C)=C/C(=O)O (stereo partly drawn) | inactive | inactive | inactive | inactive | inactive | inactive |  |  |  |  |
| CC1CCC2(C(=O)O)CCC3(C)C(=CCC4C5(C)C[C@@H](O)[C@@H](O)C(C)(CO)C5CCC43C)C2C1(C)O (stereo partly drawn) | inactive | inactive | inactive | inactive | inactive | inactive |  |  |  |  |
| CC1(C)O[C@H]2CC(=O)OC[C@@]23C1=C(O)C(=O)[C@]1(C)C3CC[C@@]2(C)[C@H](c3ccoc3)OC(=O)[C@H]3O[C@]321 (stereo partly drawn) | inactive | inactive | inactive | inactive | inactive | inactive |  |  |  |  |
| C=C1CC[C@H]2[C@@](C)(CCC(OC3OC(CO)C(O)C(O)C3O)[C@@]2(C)CO)C1C(=O)CC1=CCOC1=O (stereo partly drawn) | inactive | inactive | inactive | 3.27 µM (active) | inactive | inactive |  |  |  |  |
| COc1cccc2c1c(O)c(C(=O)N(C)c1ccc(C(F)(F)F)cc1)c(=O)n2C | inactive | inactive | inactive | inactive | inactive | inactive |  |  |  |  |
